In PubChem BioAssay AID1159580 (chemical genetic matrix, 2015):
Values joined by “and” are separate entries in the source; they are usually repeats but may differ in a detail not shown here. Identical values can stand only once. About 2,000 (36%) of roughly 5,500 compounds were called active. About 18% were inconclusive and are not listed. Rule as the data show it: active = normalized growth mostly below about 0.91 (no sharp cut-off); inconclusive = no clear call, values can overlap the other calls; inactive = mostly above about 0.92. Some of the results follow.

Experiment: chemical genetic growth profiling, strain panel (AID 1159580);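 also: tested at 20 µM; growth read once vehicle control cultures reached saturation at 30 °C; 1 = growth at the plate median or of vehicle wells; lower values mean less growth of the strain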
Settings: growth OD

Measured: normalized growth

O=C(O)c1cc2cc(F)ccc2[nH]1
inactive: S. cerevisiae deletion strains, locus YJR075W, strain HOC1, active compounds read low 1.01 | S. cerevisiae deletion strains, locus YKL009W, strain mrt4, active compounds read low 1 | S. cerevisiae deletion strains, locus YKL068W, active compounds read low 1.01 | S. cerevisiae deletion strains, locus YKL085W, strain MDH1 (second series), active compounds read low 1.01 | S. cerevisiae deletion strains, locus YKL085W, strain MDH1, active compounds read low 1.01 | S. cerevisiae deletion strains, locus YKL160W, strain elf1, active compounds read low 0.974 | S. cerevisiae deletion strains, locus YKL190W, strain CNB1, active compounds read low 0.999 | S. cerevisiae deletion strains, locus YKR001C, strain vps1, active compounds read low 1.02 | S. cerevisiae deletion strains, locus YKR026C, strain gcn3, active compounds read low 0.949 | S. cerevisiae deletion strains, locus YKR091W, strain srl3, active compounds read low 0.968 | S. cerevisiae deletion strains, locus YLL001W, strain dnm1, active compounds read low 0.976 | S. cerevisiae deletion strains, locus YLL026W, active compounds read low 0.996 | S. cerevisiae deletion strains, locus YLL041C, strain sdh2, active compounds read low 0.97 | S. cerevisiae deletion strains, locus YLR027C, strain aat2, active compounds read low 0.99 | S. cerevisiae deletion strains, locus YLR039C, strain RIC1, active compounds read low 1.02 | S. cerevisiae deletion strains, locus YLR058C, strain SHM2, active compounds read low 1.01 | S. cerevisiae deletion strains, locus YLR102C, strain apc9, active compounds read low 1.02 | S. cerevisiae deletion strains, locus YLR113W, strain HOG1, active compounds read low 0.948 | S. cerevisiae deletion strains, locus YLR221C, strain rsa3, active compounds read low 0.986 | S. cerevisiae deletion strains, locus YLR258W, strain gsy2, active compounds read low 0.987 | S. cerevisiae deletion strains, locus YLR262C, strain YPT6 (second series), active compounds read low 1 | S. cerevisiae deletion strains, locus YLR262C, strain YPT6, active compounds read low 1.04 | S. cerevisiae deletion strains, locus YLR268W, strain sec22, active compounds read low 1.02 | S. cerevisiae deletion strains, locus YLR320W, strain mms22, active compounds read low 1.01 | S. cerevisiae deletion strains, locus YLR330W, strain CHS5, active compounds read low 1.01 | S. cerevisiae deletion strains, locus YLR342W, strain FKS1 (second series), active compounds read low 1.01 | S. cerevisiae deletion strains, locus YLR342W, strain FKS1, active compounds read low 0.98 | S. cerevisiae deletion strains, locus YLR357W, strain rsc2, active compounds read low 0.976 | S. cerevisiae deletion strains, locus YLR370C, strain arc18, active compounds read low 0.989 | S. cerevisiae deletion strains, locus YLR371W, strain rom2, active compounds read low 1.01 | S. cerevisiae deletion strains, locus YLR384C, strain iki3, active compounds read low 0.965 | S. cerevisiae deletion strains, locus YLR418C, strain cdc73, active compounds read low 1.05 | S. cerevisiae deletion strains, locus YML016C, strain PPZ1, active compounds read low 1.01 | S. cerevisiae deletion strains, locus YML032C, strain rad52, active compounds read low 1.02 | S. cerevisiae deletion strains, locus YML120C, strain ndi1, active compounds read low 0.995 | S. cerevisiae deletion strains, locus YML124C, strain tub3, active compounds read low 1.01 | S. cerevisiae deletion strains, locus YMR058W, strain fet3, active compounds read low 0.985 | S. cerevisiae deletion strains, locus YMR078C, strain ctf18, active compounds read low 1.02 | S. cerevisiae deletion strains, locus YMR125W, strain sto1, active compounds read low 0.948 | S. cerevisiae deletion strains, locus YMR129W, active compounds read low 0.982 | S. cerevisiae deletion strains, locus YMR205C, strain PFK2, active compounds read low 1.03 | S. cerevisiae deletion strains, locus YMR223W, strain ubp8, active compounds read low 1.02 | S. cerevisiae deletion strains, locus YMR231W, strain pep5, active compounds read low 0.992 | S. cerevisiae deletion strains, locus YMR263W, strain SAP30, active compounds read low 1.01 and 0.999 | S. cerevisiae deletion strains, locus YMR307W, strain GAS1, active compounds read low 1.05 | S. cerevisiae deletion strains, locus YNL067W, strain RPL9B, active compounds read low 1.02 | S. cerevisiae deletion strains, locus YNL071W, strain lat1, active compounds read low 0.984 | S. cerevisiae deletion strains, locus YNL128W, strain TEP1, active compounds read low 1 | S. cerevisiae deletion strains, locus YNL153C, strain GIM3, active compounds read low 1.01 | S. cerevisiae deletion strains, locus YNL175C, strain NOP13, active compounds read low 0.952 | S. cerevisiae deletion strains, locus YNL183C, strain NPR1, active compounds read low 0.908 | S. cerevisiae deletion strains, locus YNL197C, strain WHI3, active compounds read low 0.949 | S. cerevisiae deletion strains, locus YNL209W, strain ssb2, active compounds read low 0.983 | S. cerevisiae deletion strains, locus YNL224C, strain SQS1, active compounds read low 0.973 | S. cerevisiae deletion strains, locus YNL233W, strain BNI4, active compounds read low 1.01 | S. cerevisiae deletion strains, locus YNL248C, strain rpa49, active compounds read low 0.969 | S. cerevisiae deletion strains, locus YNL250W, strain rad50, active compounds read low 1.01 | S. cerevisiae deletion strains, locus YNL271C, strain bni1, active compounds read low 1.01 | S. cerevisiae deletion strains, locus YNL298W, strain CLA4, active compounds read low 1.03 | S. cerevisiae deletion strains, locus YNL307C, strain MCK1, active compounds read low 1.02 | S. cerevisiae deletion strains, locus YNL322C, strain KRE1 (second series), active compounds read low 0.99 | S. cerevisiae deletion strains, locus YNL322C, strain KRE1, active compounds read low 1.01 and 0.971 | S. cerevisiae deletion strains, locus YNR049C, strain mso1, active compounds read low 0.97 | S. cerevisiae deletion strains, locus YNR052C, strain pop2, active compounds read low 1.02 | S. cerevisiae deletion strains, locus YOL006C, strain TOP1, active compounds read low 1.05 | S. cerevisiae deletion strains, locus YOL012C, strain htz1 0.97 | S. cerevisiae deletion strains, locus YOL147C, strain pex11, active compounds read low 1.01 | S. cerevisiae deletion strains, locus YOR001W, strain rrp6, active compounds read low 0.961 | S. cerevisiae deletion strains, locus YOR061W, strain CKA2, active compounds read low 1.01 | S. cerevisiae deletion strains, locus YOR069W, strain VPS5, active compounds read low 0.998 | S. cerevisiae deletion strains, locus YOR070C, strain gyp1, active compounds read low 1 | S. cerevisiae deletion strains, locus YOR080W, strain dia2, active compounds read low 0.977 | S. cerevisiae deletion strains, locus YOR083W, strain WHI5 (second series), active compounds read low 0.964 | S. cerevisiae deletion strains, locus YOR083W, strain WHI5, active compounds read low 0.965 | S. cerevisiae deletion strains, locus YOR106W, strain vam3, active compounds read low 0.972 | S. cerevisiae deletion strains, locus YOR136W, strain idh2, active compounds read low 1.02 | S. cerevisiae deletion strains, locus YOR144C, strain elg1, active compounds read low 1.01 | S. cerevisiae deletion strains, locus YOR184W, strain ser1, active compounds read low 1.02 | S. cerevisiae deletion strains, locus YOR231W, strain MKK1, active compounds read low 0.986 | S. cerevisiae deletion strains, locus YOR265W, strain rbl2, active compounds read low 0.98 | S. cerevisiae deletion strains, locus YOR270C, strain vph1, active compounds read low 1.03 | S. cerevisiae deletion strains, locus YOR290C, strain snf2, active compounds read low 0.946 | S. cerevisiae deletion strains, locus YOR316C, strain cot1, active compounds read low 1.02 | S. cerevisiae deletion strains, locus YPL051W, strain arl3, active compounds read low 0.997 | S. cerevisiae deletion strains, locus YPL055C, strain LGE1, active compounds read low 1.01 and 1.02 | S. cerevisiae deletion strains, locus YPL078C, strain atp4, active compounds read low 0.956 | S. cerevisiae deletion strains, locus YPL106C, strain sse1, active compounds read low 0.938 | S. cerevisiae deletion strains, locus YPL240C, strain hsp82, active compounds read low 0.963 | S. cerevisiae deletion strains, locus YPL241C, strain CIN2, active compounds read low 0.992 and 0.993 | S. cerevisiae deletion strains, locus YPL256C, strain CLN2, active compounds read low 1.01 | S. cerevisiae deletion strains, locus YPR119W, strain clb2, active compounds read low 1.01 | S. cerevisiae deletion strains, locus YPR141C, strain kar3, active compounds read low 1.01 | S. cerevisiae deletion strains, locus YPR163C, strain tif3, active compounds read low 1.01 | S. cerevisiae deletion strains, locus YPR167C, strain met16, active compounds read low 1.02 | S. cerevisiae deletion strains, strain wtn01, active compounds read low 1.02 | S. cerevisiae strains, strain wild type, active compounds read low 0.979
